This test deals with Epidermal growth factor receptor (Homo sapiens) (UniProt P00533). The test is described as follows: compounds binding epidermal growth factor receptor – biochemical, small-molecule microarray, 635 nm fluorescence, primary screen (AID 1104).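 Also: score merges 667 nm emission intensity with spot signal to noise over triplicate slides.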 The following applies: EGFR binding, higher = more signal.
Chain of Epidermal growth factor receptor (Homo sapiens) (P00533 whole entry, looked up): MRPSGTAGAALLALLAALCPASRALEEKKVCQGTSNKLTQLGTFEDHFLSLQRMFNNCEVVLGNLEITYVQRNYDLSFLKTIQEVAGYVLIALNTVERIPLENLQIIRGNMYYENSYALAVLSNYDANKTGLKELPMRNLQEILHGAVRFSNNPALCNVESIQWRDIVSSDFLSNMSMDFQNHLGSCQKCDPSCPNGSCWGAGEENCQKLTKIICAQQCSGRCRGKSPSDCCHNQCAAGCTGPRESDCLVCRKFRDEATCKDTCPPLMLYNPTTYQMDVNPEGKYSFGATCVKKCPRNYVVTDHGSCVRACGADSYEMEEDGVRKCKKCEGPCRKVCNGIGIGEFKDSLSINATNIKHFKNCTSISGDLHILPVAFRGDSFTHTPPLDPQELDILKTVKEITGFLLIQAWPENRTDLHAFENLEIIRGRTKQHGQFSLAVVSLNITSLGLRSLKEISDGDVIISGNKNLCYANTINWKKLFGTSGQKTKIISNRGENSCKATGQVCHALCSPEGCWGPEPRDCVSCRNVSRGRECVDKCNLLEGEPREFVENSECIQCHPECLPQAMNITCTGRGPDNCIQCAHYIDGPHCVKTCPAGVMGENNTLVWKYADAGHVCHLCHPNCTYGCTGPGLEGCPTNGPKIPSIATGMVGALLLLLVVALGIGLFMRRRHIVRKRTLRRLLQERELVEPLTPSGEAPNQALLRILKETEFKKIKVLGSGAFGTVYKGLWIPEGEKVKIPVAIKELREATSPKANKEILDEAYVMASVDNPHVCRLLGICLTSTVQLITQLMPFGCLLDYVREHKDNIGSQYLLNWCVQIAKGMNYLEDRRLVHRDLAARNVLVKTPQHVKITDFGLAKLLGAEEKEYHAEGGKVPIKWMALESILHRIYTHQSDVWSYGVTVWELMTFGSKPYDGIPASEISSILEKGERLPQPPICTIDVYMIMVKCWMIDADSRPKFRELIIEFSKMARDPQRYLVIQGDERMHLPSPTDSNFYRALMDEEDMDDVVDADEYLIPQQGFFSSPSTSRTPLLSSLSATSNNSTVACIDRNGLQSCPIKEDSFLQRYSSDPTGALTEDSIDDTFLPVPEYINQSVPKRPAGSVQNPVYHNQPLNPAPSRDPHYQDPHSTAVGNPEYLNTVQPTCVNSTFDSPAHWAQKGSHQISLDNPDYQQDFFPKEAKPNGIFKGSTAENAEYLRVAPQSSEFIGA
Take `CCOC(=O)C[C@H]1[C@H](OC(=O)c2cc3ccccc3oc2=O)[C@@H](NC(=O)c2ccc3ccccc3n2)c2cc(OCCCO)ccc2N1C(=O)c1ccc2ccccc2n1`: the composite z-score amounted to 0.503.

In the case of `CN1C(=O)C2C=CC(C(O)C3CCCCC3)N(N(c3ccccc3)c3ccccc3)C2C1=O` (stereo unspecified), the composite z-score was -1.34.

In turn, `COc1ccccc1CN1C(=O)c2ccccc2[C@@H](C(=O)NCC(C)C)[C@@H]1c1ccc(CO)cc1` displayed a composite z-score of -0.318.

The compound `COC(=O)[C@@]1(Cc2ccccc2)[C@H]2c3cc(C(=O)N(C)C)n(Cc4ccc(O)c(OC)c4)c3C[C@H]2CN1C(=O)c1ccccc1` displayed a composite z-score of -0.34.

`CCOC(=O)C[C@H]1[C@H](OC(=O)c2ccccc2-c2ccccc2)[C@@H](NC(=O)c2ccccc2)c2cc(OCCCO)ccc2N1C(=O)Cc1ccc(OC)cc1` gave a composite z-score of -0.104.

In turn, `CCC[C@@H]1C[C@@]1(CCC)[C@@H](NC(=O)c1ccco1)c1ccc(Cl)cc1` displayed a composite z-score of -0.414.

`CN(C)CCCN1C(=O)[C@@]2(Cc3ccccc31)c1ccccc1C(=O)N(Cc1ccccc1)[C@H]2c1ccc(CO)cc1` showed a composite z-score of -0.306.

`O=C(NCc1ccccc1)[C@]1(Cc2ccccc2)N=C(c2ccc(OCCCO)cc2)O[C@@H]1c1ccccc1`: the composite z-score is 0.178.

As to `O=C1c2ccccc2[C@](Cc2ccccc2I)(C(=O)NC2CC2)[C@H](c2ccc(CO)cc2)N1Cc1ccccc1Cl`, the composite z-score is -0.0191.

Regarding `C=C(C(=O)CC[C@H](OC(=O)c1cccnc1)c1ccc(OCCO)cc1)C(C)C`, the composite z-score came to 0.0365.

On to `COCCOC(=O)N1C(=O)[C@@]2(c3cc(C#CCCO)ccc31)[C@H](C(=O)N1CCc3cc(OC)c(OC)cc3C1)[C@H]1C(=O)O[C@H](c3ccccc3)[C@H](c3ccccc3)N1[C@@H]2c1ccc(OCCO)cc1`, for which the composite z-score came to 0.846.

`C[N+](C)(C)CCCC[C@@H]1NC(=O)[C@H]2C[C@@H](C(=O)NCCCCCCN)[C@@H](c3cccc(OCCO)c3)N2C1=O`: the composite z-score was determined as 0.717.

On to `COC(=O)C(CC#Cc1ccc2c(c1)[C@]1(C(=O)N2)[C@H](c2ccc(O)cc2)N2[C@H](c3ccccc3)[C@H](c3ccccc3)OC(=O)[C@H]2[C@@H]1C(N)=O)C(=O)OC`, for which the composite z-score is -0.856.

Compound `CN(C)C(=O)[C@@]1(CCC(=O)OC(C)(C)C)N=C(c2ccc(OCCCO)cc2)O[C@H]1c1ccccc1N=[N+]=[N-]` yielded a composite z-score of 0.334.

As to `CCOC(=O)C[C@H]1[C@H](OC(=O)Cc2ccc3c(c2)OCO3)[C@@H](NC(=O)c2ccccc2)c2cc(OCCCO)ccc2N1C(=O)c1ccc2ccccc2n1`, the composite z-score was determined as 0.548.

In turn, `O=[N+]([O-])c1ccc(C[n+]2ccc(-c3ccc(CO)cc3)cc2)o1` showed a composite z-score of 0.224.

For `NC(=O)[C@H]1[C@@H]2C(=O)O[C@@H](c3ccccc3)[C@@H](c3ccccc3)N2[C@@H](c2ccc(O)cc2)[C@]12C(=O)Nc1ccc(C#CC3(O)CCCCCC3)cc12`, the composite z-score worked out at 0.53.

Compound `CN(C)C(=O)[C@@]1(Cc2ccccc2N=[N+]=[N-])N=C(c2ccc(OCCCO)cc2)O[C@H]1c1ccccc1N=[N+]=[N-]` returned a composite z-score of 0.284.

The compound `NC(=O)NCC#Cc1ccc2c(c1)[C@]1(C(=O)N2)[C@H](c2ccc(O)cc2)N2[C@H](c3ccccc3)[C@H](c3ccccc3)OC(=O)[C@H]2[C@@H]1C(N)=O` yielded a composite z-score of -0.341.

The compound `NC(=O)NCC#Cc1ccc2c(c1)[C@]1(C(=O)N2)[C@H](c2ccc(OCCO)cc2)N2[C@H](c3ccccc3)[C@H](c3ccccc3)OC(=O)[C@H]2[C@@H]1C(=O)N1CCN(c2ncccn2)CC1` displayed a composite z-score of 0.231.

`O=C1N(Cc2ccccc2)c2ccccc2[C@H]2OC(c3ccc(OCCCO)cc3)=N[C@@]12CCS(=O)(=O)c1ccccc1` had a composite z-score of 0.385.

In turn, `COCC(=C=CC[C@@H](O)c1ccccc1OCCO)C[C@@H](O)c1ccccn1` had a composite z-score of -0.0982.

Consider `COc1ccc(C#Cc2ccc3c(c2)[C@]2(C(=O)N3)[C@H](c3ccc(OCCO)cc3)N3[C@H](c4ccccc4)[C@H](c4ccccc4)OC(=O)[C@H]3[C@@H]2C(=O)N2CCN(c3ncccn3)CC2)cc1`, for which the composite z-score was determined as 0.176.

Consider `COc1ccc(C(=O)Nc2ccc3c(c2)[C@]2(O[C@@H](CCO)[C@H]([Si](C)(C)c4ccc(OC)cc4)[C@H]2C)C(=O)N3Cc2ccccc2)cc1`, for which the composite z-score was 0.349.

Regarding `CC(C)C[C@@H]1NC(=O)[C@@]23C(=O)N[C@@H](Cc4ccccc4)C2[C@H](C)[C@@]2(C)O[C@H]2C3/C=C/C/C=C\CNC(=O)[C@@H]2CCCN2C1=O` (stereo partly specified), the composite z-score worked out at 0.0731.

`Cc1cc(C)c(C(O)C2C=CC3C(=O)N(c4ccccc4)C(=O)C3N2Nc2ccc([N+](=O)[O-])cc2)c(C)c1` (stereo unspecified) registered a composite z-score of 0.326.

`CC[C@@H]1[C@@H]2C3C(=O)N(CC)C(=O)C3CC(=O)[C@@H]2[C@H](c2ccc(C)cc2)N1S(=O)(=O)c1ccc(C)cc1` (stereo partly specified) gave a composite z-score of 0.174.

In turn, `C=CCNC(=O)[C@@H]1[C@H]2C(=O)O[C@H](c3ccccc3)[C@H](c3ccccc3)N2[C@H](c2ccc(O)cc2)[C@@]12C(=O)Nc1ccc(C#CCCO)cc12` came in with a composite z-score of -0.949.

Regarding `O=C1NC(=O)C2C1C=CC(C(O)c1ccc(-c3ccccc3)s1)N2Nc1ccccn1` (stereo unspecified), the composite z-score came out at 0.559.

`OCCCC1=CC(c2cccs2)N(Cc2cccc(OC(F)(F)F)c2)CC1` (stereo unspecified): the composite z-score was -0.547.

`O=C1OCC=C[C@H]2OC34C=CCN(CCN5CCOCC5)C(=O)[C@H]3N(CCCCCO)C(=O)[C@@H]4[C@@H]12` (stereo partly specified) came in with a composite z-score of -0.411.

Take `CCCN1C(=O)[C@@]2(Cc3ccccc3)N=C(c3ccc(OCCCO)cc3)O[C@H]2c2ccccc21`: the composite z-score turned out to be 0.234.

As to `C[N+](C)(C)CCCC[C@@H]1NC(=O)[C@@H]2C[C@H](C(=O)O)[C@H](c3cccc(OCCO)c3)N2C1=O`, the composite z-score was -0.188.

The compound `C/C=C/[C@@H](CCn1cc([C@H](O)c2ccccc2)nn1)[Si](C)(C)c1ccc(OC)cc1` registered a composite z-score of -0.849.

Compound `CCN(CC)c1ccc(N2CC=CC34O[C@@H]5/C=C\CCCOC(=O)C5[C@H]3C(=O)N(CCCCCCO)[C@@H]4C2=O)cc1` (stereo partly specified) had a composite z-score of -1.4.

In turn, `COC(=O)[C@@]1(Cc2ccc(OC)cc2)[C@H]2c3cc(C(=O)N4CCCC4)n(CCF)c3C[C@H]2CN1C(=O)c1ccccc1` returned a composite z-score of 1.46.

The values are drawn from PubChem BioAssay.
